In PubChem BioAssay (NCI):
This is part of a sample that, as a whole, favours compounds with a hit. Of some 83,000 tested, about 20% had one in any assay.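 Cells were grown in 96-well plates and exposed to the test compound at a single concentration for 48 hours; results are reported as percent growth, with values below 10 considered active.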 Values without a mark were called inactive. The source made the active and inactive calls.

Tests used:
Assay in all cases: NCI-60 one-dose screen, 48 h (100 = growth as untreated, 0 = no growth, -100 = all killed)
Details in all cases: 10 µM unless noted
[1] = system: HCT-15 colon
[2] = system: HT29 colon
[3] = system: SNB-75 CNS
[4] = system: SNB-19 CNS
[5] = system: U251 CNS
[6] = system: PC-3 prostate
[7] = system: SK-MEL-5 melanoma
[8] = system: UACC-62 melanoma
[9] = system: LOX IMVI melanoma
[10] = system: SK-MEL-28 melanoma
[11] = system: SK-MEL-2 melanoma
[12] = system: EKVX NSCLC
[13] = system: SN12C renal
[14] = system: UO-31 renal
[15] = system: TK-10 renal
[16] = system: ACHN renal
[17] = system: CAKI-1 renal
[18] = system: A498 renal
[19] = system: CCRF-CEM leukemia
[20] = system: MOLT-4 leukemia

Row | Compound | growth [1] | growth [2] | growth [3] | growth [4] | growth [5] | growth [6] | growth [7] | growth [8] | growth [9] | growth [10] | growth [11] | growth [12] | growth [13] | growth [14] | growth [15] | growth [16] | growth [17] | growth [18] | growth [19] | growth [20]
1 | O=C1/C(=C/c2ccccc2)CN(C(=O)c2cccnc2)C/C1=C\c1ccccc1 | -5.39% (active) | -34% (active) | 81.6% | 6.39% (active) | -23.8% (active) | -17.6% (active) | -39.1% (active) | -46.2% (active) | -84% (active) | -9.39% (active) | 89.6% | 30.2% | 6.72% (active) | -54.5% (active) | 20.7% | -15.7% (active) | 5.87% (active) | 65.3% | -15% (active) | 0.998% (active)
2 | CCCCCCOC(=O)CC1=C(C)/C(=C/c2[nH]c(-c3ccc[nH]3)cc2OC)N=C1C | -34.9% (active) | 1.26% (active) | -5.75% (active) | 12.8% | -68.8% (active) | -23% (active) | -92.1% (active) | -64.5% (active) | -82% (active) | -64.9% (active) | -49.5% (active) | -35% (active) | -63% (active) | -86.9% (active) | -24.9% (active) | -19.5% (active) | 0.637% (active) | -49.4% (active) | -22.5% (active) | -30.3% (active)
3 | COC(=O)c1ccc2c(c1)c1c(C)c3ccncc3c(C)c1n2C | 18.6% | 12.4% | 22% | 29% | 20.9% | 31.8% | 14.5% | 3.04% (active) | 4.81% (active) | 35.4% | 13.9% | 34.3% | 36.1% | 11.9% | 32.7% | 14.8% | 13% | -0.17% (active) | 30.4% | 12.9%
4 | Cc1nc2sc(C(=O)Nc3ccc(Cl)cc3)c(N)c2cc1C(O)c1ccccc1 (stereo not given) | 28.9% | 25% | 26.5% | 41.2% | 32.8% | 21.9% | 30.4% | 17.7% | 33.4% | 57.5% | 56.6% | 44.2% | 40.6% | 47.9% | 60.3% | 33.4% | 47.5% | 13.5% | 13.4% | 17.8%
5 | CC(=O)N(Cc1ccccc1)c1nc2ccc(O)c(CN(C)C)c2s1 | 97.8% | 109% | 79.2% | 100% | 96.2% | 90.2% | 99% | 93.7% | 94.1% | 107% | 108% | 89% | 99.2% | 77% | 99.6% | 96.8% | 82.8% | 66% | 106% | 112%
6 | Cc1ccc(S(=O)(=O)n2cc(C3C(Cl)C(=O)N3c3ccc(N4CCOCC4=O)cc3)c3ccccc32)cc1 (stereo not given) | 28% | 56.6% | 31.1% | 70.8% | 48.7% | 43.5% | 43.8% | 51.3% | 34.2% | 69.3% | 74.7% | 72.6% | 44.5% | 37.6% | 88% | 71.4% | 24.9% | 65.8% | 29.5% | 47.5%
7 | O=C1/C(=C/c2ccc(C(F)(F)F)cc2)COc2ccc(O)cc21 | 40.6% | 44.2% | 81.1% | 85.3% | 52.3% | 70.3% | 97.4% | 80.2% | 2.9% (active) | 100% | 99.7% | 96.3% | 69.3% | 44.8% | 99.2% | 91.3% | 71.9% | 109% | 3.29% (active) | 4.15% (active)
8 | CCc1cccc(Sc2cc(C(=O)N3Cc4ccc(OCCN(C)C)cc4C3)ccc2O)c1 | 30.7% | 103% | 121% | 71.2% | 54.9% | 54.6% | 26.5% | 66.5% | 46.7% | 90.8% | 88.2% | 39.2% | 63.9% | 56.5% | 63.2% | 58.2% | 83.5% | 42.2% | 29.2% | 25%
9 | COc1cc(N2C(=O)[C@H](c3ccccc3)C2c2ccc(SC)cc2)cc(OC)c1OC (stereo not given in full) | 1.35% (active) | -9.59% (active) | 69.4% | 30.8% | 7.35% (active) | 17.7% | -20.7% (active) | 7.64% (active) | 13.4% | 60.9% | 31.1% | 33.7% | 24.3% | 32.5% | 50.9% | 30.2% | 21.3% | -4.14% (active) | 5.22% (active) | 2.92% (active)
10 | CN(C)c1ccc(C(=NO)c2ccc(N(C)C)cc2)cc1 | 24.4% | 5.39% (active) | 53.6% | 46.3% | 28.1% | 58% | 14.5% | 28.1% | 43.1% | 56.3% | -23% (active) | 50.8% | 45.5% | 67.1% | 56.6% | 50.9% | 24.1% | 31.3% | 38.3% | 31.7%
11 | CC(C)c1ccc(NC(=O)Nc2ccc(NC(=O)c3ccccc3N)cc2)cc1 | 50.7% | 26.5% | 26.3% | 55.5% | 35.6% | 47.6% | 24.3% | 3% (active) | 20.9% | 39.9% | 45.3% | 48.2% | 91.6% | 20.5% | 65.5% | 29.6% | 70.7% | 49.6% | 29% | 19.2%
12 | O=C(Nc1ccccc1O)c1ccccc1Nc1ccnc(C(F)(F)F)c1 | 104% | 124% | 90.7% | 107% | 102% | 94.4% | 70.7% | 57.7% | 89.3% | 117% | 104% | 93% | 87.3% | 66.2% | 136% | 93.8% | 98.3% | 145% | 84.8% | 74.5%
13 | CC1O[C@@H]2C[C@@](O)([C@H]1O)n1c3ccccc3c3c4c(c5c6ccccc6n2c5c31)C(=O)NC4=O (stereo not given in full) | 62% | 28.6% | 44.8% | 35% | 24.8% | 41.2% | 1.39% (active) | 9.56% (active) | 7.1% (active) | 69.1% | 75.4% | 68.7% | 55.1% | 24.8% | 79.6% | 19.3% | 28% | 42.4% | 27.9% | 10.5%
14 | COCC[C@H]1CCC/C=C/[C@@H]2C[C@H](O)C[C@H]2[C@H](O)/C=C/C(=O)O1 | 9.76% (active) | -13.8% (active) | 33.9% | 30.2% | 15.5% | 20.5% | -92% (active) | 21.7% | -62.3% (active) | 0.149% (active) | -3.55% (active) | 4.95% (active) | 8.16% (active) | 10.9% | -38.5% (active) | 4.75% (active) | -18.6% (active) | -31.1% (active) | 17.6% | 7.61% (active)
15 | CCN(CC)CCNC(=O)c1ccc(-c2nc3ccc4[nH]ncc4c3c3c2CCCC3)cc1 | 28.3% | 68.3% | 54.2% | 85.4% | 54.9% | 57.2% | 69.8% | 33.8% | 46% | 73.2% | 60.5% | 51% | 70.9% | 40.3% | 47.7% | 24.7% | 9.09% (active) | 16.9% | 47% | 50%
